This is an account of results in PubChem BioAssay (NCATS).

Records with an inconclusive call do not appear. Calls of active or inactive are those of the source. Calls follow the shape of the dose curve; as a rule, active = well fitted curve in the direction sought with a large enough effect; inconclusive = small, poorly fitted or top-dose-only effect, or another doubt; inactive = no such curve, though single readings can be large; an effect the other way counts as inactive or inconclusive.

Assay [1] in a line: Quantitative High-Throughput drug screen in 47 multiple myeloma cell lines against the NCATS MIPE library collection: FR4_PLB cell viability assay (AID 1918924; also: nearly all actives have a fitted effect of over 35% in size; also: potency is read from the fitted curve at half-maximal effect). In outline: (§1)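 Approved and investigational drugs from MIPE 4.0 were added by pin tool to 500 cells per well. After 48 hours at 37C, ATP-based CellTiter-Glo luminescence indicated remaining viability.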
Assay [2] is described as follows: Quantitative High-Throughput drug screen in 47 multiple myeloma cell lines against the NCATS MIPE library collection: Delta47_JCRB cell viability assay (AID 1918925; also: nearly all actives have a fitted effect of over 45% in size; also: potency is read from the fitted curve at half-maximal effect). Summed up: (§2)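 Inhibition of cell viability is measured here. Each line was plated at 500 cells per well, treated with MIPE 4.0 drugs, kept 48 hours at 37C, then assayed for ATP content by CellTiter-Glo luminescence.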

A short description of assay [3]: Quantitative High-Throughput drug screen in 47 multiple myeloma cell lines against the NCATS MIPE library collection: EJM_DSMZ cell viability assay (AID 1918926; also: nearly all actives have a fitted effect of over 30% in size; also: potency is read from the fitted curve at half-maximal effect). Summed up:
as §2

In assay [4] the test system is Nanoluciferase (engineered Oplophorus gracilirostris luciferase). In words: Primary Nanoluciferase (NLuc) qHTS assay for identification of artifact compounds. (AID 1845222). Also: series mostly up to about 54 µM. In outline:
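Compounds are pinned into diluted (1:55) conditioned medium of NLuc-expressing S16 cells and held 15 min at room temperature protected from light. Nano-Glo substrate follows, and luminescence is read 5 min later.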

The nature of assay [5]: Primary redox qHTS assay for identification of artifact compounds. (AID 1845223). Also: potency is read from the fitted curve at half-maximal effect. In outline:
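Redox-cycling detection via DTT (250 uM final) oxidation coupled to Amplex Red (25 uM)/HRP (250 mU/mL) in HBSS. 15 min preincubation plus 30 min after DTT, room temperature. Ex/Em 525/598 nm; 4-parameter Hill fit against DMSO and 10 uM DA3003.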
On the technique in general: qHTS replaces the single test concentration by a dilution series.

A short description of assay [6]: Quantitative High-Throughput drug screen in 47 multiple myeloma cell lines against the NCATS MIPE library collection: AMO1_DSMZ cell viability assay (AID 1918927; also: nearly all actives have a fitted effect of over 30% in size; also: potency is read from the fitted curve at half-maximal effect). Summed up:
as §2

Assay [7] can be described thus: Quantitative High-Throughput drug screen in 47 multiple myeloma cell lines against the NCATS MIPE library collection: ARP1_JJKsccF8 cell viability assay (AID 1918928; also: nearly all actives have a fitted effect of over 40% in size; also: potency is read from the fitted curve at half-maximal effect). Summed up: (§3)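 CellTiter-Glo luminescence after 48 h exposure gives viability, scaled between DMSO-only (100%) and media-only (0%) controls. Library compounds are pinned onto 500 myeloma cells per well, incubated at 37C with 5% CO2.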

Assay [8] is described as follows: Quantitative High-Throughput drug screen in 47 multiple myeloma cell lines against the NCATS MIPE library collection: ARD_JJKsccE7 cell viability assay (AID 1918929; also: potency is read from the fitted curve at half-maximal effect). In outline:
as §2

A short description of assay [9]: Quantitative High-Throughput drug screen in 47 multiple myeloma cell lines against the NCATS MIPE library collection: KMM1_JCRB cell viability assay (AID 1918960). Also: nearly all actives have a fitted effect of over 30% in size. Also: potency is read from the fitted curve at half-maximal effect. In outline:
as §3

A short description of assay [10]: Quantitative High-Throughput drug screen in 47 multiple myeloma cell lines against the NCATS MIPE library collection: Karpas620_DSMZ cell viability assay (AID 1918959). Also: nearly all actives have a fitted effect of over 30% in size. Also: potency is read from the fitted curve at half-maximal effect. In outline:
as §1

`CCCN[C@H]1CCc2nc(N)sc2C1`: the Potency result in [1], in [2] and in [3] was “inactive” each time.

For `Nc1nc(F)nc2c1ncn2[C@@H]1O[C@H](CO)[C@@H](O)[C@@H]1O`, the result in assay [4] was inactive. In addition, the Potency entry in assay [5] is “inactive”. Also, the Potency was 0.187 µM (active) in assay [1]; 0.148 µM (active) in assay [2]; 0.418 µM (active) in assay [3]; 0.372 µM (active) in assay [6]; 0.264 µM (active) in [7]; 0.332 µM (active) in [8]. Also, the Potency in assay [9] was 0.526 µM (active).

Consider `CNS(=O)(=O)CCc1ccc2[nH]cc(C3CCN(C)CC3)c2c1`, for which the call in assay [4] was inactive. For the same compound, in assay [5], the Potency entry is “inactive”. Besides, the Potency in assay [1] was 16.6 µM (active); in [2] it was 1.18 µM (active); in assay [6], 2.35 µM (active); in [8], 10.5 µM (active); in assay [9], 18.7 µM (active).

Take `CC1(C)[C@H](C(=O)O)N2C(=O)C[C@H]2S1(=O)=O`: the compound was classed as inactive in assay [4]. Also, the Potency entry in assay [5], in [1], in assay [2], in assay [3], in [7] and in [9] was “inactive” each time.

With `Nc1[nH]c(=O)ncc1F`, the Potency result in assay [1], in [2], in assay [3], in [7], in [8] and in assay [10] was “inactive” each time. For the same compound, the Potency entry in assay [9] is “inactive”. In addition, in assay [6], the Potency is 4.69 µM (active).

For the compound `COc1cc2ncnc(Nc3cccc(Cl)c3)c2cc1OC`, in [4], the outcome was inactive. Further, the Potency in [1] is 26.4 µM (active); in [3], 0.0418 µM (active); in assay [6] it was 23.5 µM (active); in [7] it was 26.4 µM (active); in [8], 23.5 µM (active); in assay [9] it was 20.9 µM (active).

Take `CCCCc1oc2ccc(NS(C)(=O)=O)cc2c1C(=O)c1ccc(OCCCN(CCCC)CCCC)cc1`: the result in assay [4] was inactive. The Potency result in assay [5] is “inactive”. Besides, the Potency was 16.6 µM (active) in assay [1]; 11.8 µM (active) in assay [2]; 16.6 µM (active) in [3]; 9.35 µM (active) in [6]; 16.6 µM (active) in [7]; 16.6 µM (active) in assay [8]. Also, the Potency in assay [10] and in assay [9] was 20.9 µM (active) throughout.

As for `CC[C@H](C)C(=O)O[C@H]1C[C@@H](C)C=C2C=C[C@H](C)[C@H](CC[C@@H]3C[C@@H](O)CC(=O)O3)[C@H]21`, in [4], the compound was called inactive. For the same compound, the Potency result in assay [5], in assay [3], in assay [6], in [8], in assay [10] and in assay [9] was “inactive” each time. The Potency was 11.8 µM (active) in assay [1] and 23.5 µM (active) in assay [7].

In the case of `CCOCC(O)COc1ccc(NC(=O)CC[S+](C)C)cc1` (stereo not drawn), the Potency entry in assay [1], in assay [2], in [3], in [6], in assay [7] and in assay [8] was “inactive” throughout. In addition, the Potency result in assay [10] and in assay [9] was “inactive” throughout.

On to `CC1=NN(c2ccccc2)C(=O)C1`, for which the result in assay [4] was inactive. Further, in [5], the Potency is 3.36 µM (active). In addition, the Potency result in assay [1], in assay [2], in [7], in assay [8], in assay [10] and in [9] was “inactive” each time.

With `NC1(c2ccc(-c3nc4ccn5c(=O)[nH]nc5c4cc3-c3ccccc3)cc2)CCC1`, in [4], the result was inactive. Moreover, the Potency result in [5] and in assay [1] was “inactive” in each case. Also, the Potency in [2] is 0.332 µM (active); in [3] it was 11.8 µM (active); in [6], 3.72 µM (active); in [7], 14.8 µM (active); in assay [8] it was 0.296 µM (active); in assay [9], 1.87 µM (active).

As to `Cc1nnc(C(=O)NC(C)(C)c2nc(C(=O)NCc3ccc(F)cc3)c(O)c(=O)n2C)o1`, the compound was called inactive in [4]. Moreover, the Potency entry in assay [5], in assay [1], in assay [2], in assay [3], in [7] and in [10] was “inactive” in each case. Besides, in assay [9], the Potency result was “inactive”. Moreover, in assay [6], the Potency was 0.0042 µM (active).

For `CC(C(=O)O)c1ccc2c(c1)CC(=O)c1ccccc1S2` (stereo not drawn), the call in assay [4] was inactive. Further, the Potency result in [5], in assay [1], in assay [2], in assay [3], in [7] and in assay [9] was “inactive” throughout.

With `COc1ccc(-c2ccc3cc(C(=O)O)ccc3c2)cc1C12CC3CC(CC(C3)C1)C2`, the Potency entry in assay [1], in [2], in assay [3], in assay [6], in [7] and in assay [8] was “inactive” in each case. Besides, the Potency result in assay [10] and in assay [9] was “inactive” in each case.

With `CC(=O)Oc1ccccc1C(=O)Nc1ncc([N+](=O)[O-])s1`, the Potency is 19.1 µM (active) in [1]; 30.3 µM (active) in [2]; 13.6 µM (active) in [3]; 13.6 µM (active) in assay [6]; 34 µM (active) in [7]; 21.5 µM (active) in assay [8]. Moreover, the figures for the Potency in assay [10] and in [9] were 12.1 µM (active) and 8.55 µM (active), respectively.

As for `O=C(O)CCn1c2c(c3ccccc31)C[C@H](NS(=O)(=O)c1ccc(F)cc1)CC2`, the compound was called inactive in assay [4].

Consider `Cc1onc(-c2ccccc2Cl)c1C(=O)N[C@@H]1C(=O)N2[C@@H]1SC(C)(C)[C@@H]2C(=O)O`, for which the compound was classed as inactive in assay [4]. Besides, the Potency result in assay [5], in assay [1], in [2], in assay [3], in assay [6] and in [7] was “inactive” each time. The Potency result in assay [8], in [10] and in assay [9] was “inactive” throughout.

`CC(C)C[C@H](NC(=O)[C@H](CCc1ccccc1)NC(=O)CN1CCOCC1)C(=O)N[C@@H](Cc1ccccc1)C(=O)N[C@@H](CC(C)C)C(=O)[C@@]1(C)CO1`: the Potency in assay [1] is 0.0083 µM (active); in [2] it was 0.001 µM (active); in [3], 0.0105 µM (active); in [6], 0.0066 µM (active); in assay [7] it was 0.0074 µM (active); in [8] it was 0.001 µM (active). The Potency in assay [10] and in [9] was 0.001 µM (active) each time.

Take `Cc1cc(NS(=O)(=O)c2ccc(N)cc2)no1`: the Potency result in assay [1], in assay [2], in [3], in assay [6], in [7] and in assay [8] was “inactive” in each case. Besides, the Potency entry in assay [10] and in assay [9] was “inactive” each time.

As for `COc1cc2c(Nc3ccc(Br)cc3F)ncnc2cc1OCC1CCN(C)CC1`, the compound was classed as inactive in assay [4]. In assay [3], the Potency is 23.5 µM (active). The Potency entry in assay [10] and in assay [9] was “inactive” throughout.
